High-throughput results from PubChem.
GLP1R cytotox: cytotoxicity counter-screen for GLP-1 receptor inverse agonists | AID 624418 | hit rate 0.13% among 410,000 | HEK293 cAMP-luciferase reporter cells, luminescence, 24 h | Potency, µM (doses to about 38.3 µM), actives largely listed as inhibitors;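 also: loss of luciferase light is scored as toxicity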
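Step one: seed cells (200 cells/uL, DMEM with 10% Nu serum, 1% pen-strep). Step two: 12-hour incubation at 37 deg C. Step three: pin 23 nL compound, incubate 24 hr. Step four: add luciferase reagent, read luminescence 12 min later.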
GLP1R inv ag: GLP-1 receptor (human) inverse agonism | P43220 | hit rate 1.6% among 410,000 | Potency, µM (doses to about 38.3 µM), hits mostly inhibitors | HEK293 GLP-1R CRE-luciferase, luminescence, 24 h; GLP-1R form is constitutively active; also: nearly all actives have a fitted effect of over 55% in size
Target sequence (P43220 whole entry, looked up): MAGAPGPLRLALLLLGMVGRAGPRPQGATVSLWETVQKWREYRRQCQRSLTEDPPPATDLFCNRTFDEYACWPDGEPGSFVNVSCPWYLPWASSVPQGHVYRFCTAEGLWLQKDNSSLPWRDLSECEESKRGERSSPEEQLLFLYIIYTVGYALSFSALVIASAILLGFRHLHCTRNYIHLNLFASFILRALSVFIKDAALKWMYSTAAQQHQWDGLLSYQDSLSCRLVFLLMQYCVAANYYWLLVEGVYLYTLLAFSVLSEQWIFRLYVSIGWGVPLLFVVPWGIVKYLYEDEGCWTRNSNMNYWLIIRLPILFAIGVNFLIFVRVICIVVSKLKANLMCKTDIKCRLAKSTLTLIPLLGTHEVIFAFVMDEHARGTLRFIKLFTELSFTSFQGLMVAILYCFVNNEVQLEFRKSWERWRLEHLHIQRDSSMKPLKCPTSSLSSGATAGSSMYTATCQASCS
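Inverse agonists were sought by their lowering of basal cAMP reporter luciferase output in HEK293 cells stably carrying constitutively active human GLP-1R, after 24 h compound treatment.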
GLP-1R agonist: activates the human GLP-1 receptor; P43220; HEK293 GLP-1R CRE-luciferase, luminescence, 4-6 h; cells express a hypersensitive GLP-1R form; Potency, µM (series often up to 45.6 µM), most hits filed as activators; hit rate 0.007% among 380,000; AID 624172
ClpP mod: qHTS Assay for Activators of ClpP. ATP-dependent Clp protease proteolytic subunit (Bacillus subtilis (strain 168)), P80244. purified B. subtilis ClpP, FRET peptide cleavage, 20 min. Potency, µM (series often up to 57.5 µM). hit rate 1.9% among 340,000. AID 651965, 2013; active = well fitted falling curve with a large enough effect; inconclusive = small, poorly fitted or top-dose-only effect; inactive = no such curve, though single readings can be large or run the other way; also: the source files actives as falling curves though it sought activators and does not explain the sign; nearly all actives have a fitted effect of over 65% in size
Target sequence (P80244 whole entry, looked up): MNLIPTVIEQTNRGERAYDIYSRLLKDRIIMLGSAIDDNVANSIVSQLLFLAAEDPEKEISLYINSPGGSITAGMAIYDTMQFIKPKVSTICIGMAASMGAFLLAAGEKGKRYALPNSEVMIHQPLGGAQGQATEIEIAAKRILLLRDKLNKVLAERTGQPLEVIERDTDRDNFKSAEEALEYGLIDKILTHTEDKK
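Purified B. subtilis ClpP, 10 microg/mL final in Tris/HCl pH8 with KCl, BSA, glycerol and Tween-20, cleaved an Abz/nitrotyrosine-quenched decapeptide. Fluorescence (ex 320, em 430) was read at 0 and 20 min at room temperature. Delta was normalized to 5.8 microM ADEP and DMSO/no-enzyme controls.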
Each line names hits and unclear results; the compound was inactive in the other large screens. Most compounds without a hit are left out; they make up all but 3.2% or so of the library. Unless noted, calls follow the shape of the dose curve; as a rule, active = well fitted curve in the direction sought with a large enough effect; inconclusive = small, poorly fitted or top-dose-only effect, or another doubt; inactive = no such curve, though single readings can be large; an effect the other way counts as inactive or inconclusive.

Cc1nc2ccn(Cc3ccco3)c(=O)c2cc1C(=O)N1CCN(c2ccc(F)cc2)CC1	none (no result: GLP-1R agonist)
Oc1ccc(-c2ccccc2)cc1CN1CCCCCC1	GLP1R inv ag inconclusive (no result: ClpP mod)
Cc1cc(C)c2c(n1)sc1c(O)cc(=O)[nH]c12	ClpP mod 31.6µM
Cc1cnc(NC(=O)c2cc(S(=O)(=O)N(C)C)ccc2N2CCCC2)s1	GLP1R inv ag inconclusive (no result: ClpP mod)
COc1ccccc1C1/C(=C(/O)c2ccccc2)C(=O)C(=O)N1CC(C)C (stereo not drawn)	none
Nc1ccc(C(=O)OCc2nc3ccccc3[nH]2)cc1	none
Cc1ccc2c(c1)COc1c3ccc(C(=O)O)cc3nn1-2	GLP1R inv ag 1.26µM
Cn1ccnc1SCc1cn2cc(Br)ccc2n1	GLP1R inv ag 4.5µM
CCOC(=O)c1[nH]c2ccc(OCC)cc2c1NC(=O)CN1CCC2(CC1)OCCO2	ClpP mod 25µM
CCOc1ccc(CCNC(=O)CCc2cn(Cc3ccc(F)cc3)c3ccccc23)cc1	GLP1R inv ag inconclusive (no result: GLP-1R agonist)
CC1CCCc2sc3nc(SCC(=O)c4ccc(Br)cc4)nc(N)c3c21 (stereo not drawn)	none (no result: GLP-1R agonist)
CCCNC(=O)CSc1nc(-c2ccc(OC)cc2)cc(C(F)(F)F)n1	ClpP mod 3.2µM (no result: GLP-1R agonist)
CCCCOc1ccc(C(=O)OC2CC(C)N(C)CC2C)cc1 (stereo not drawn)	GLP1R inv ag 3.55µM
COc1cccc(C(=O)NC(=S)Nc2ccccc2N2CCCCC2)c1	GLP1R inv ag 5.6µM
Cc1ccc2cc(C#N)c(NCCNC(=O)C3CCC3)nc2c1C	ClpP mod 15.8µM
Cc1cc(N2CCN(c3ccccn3)CC2)n2cc(-c3ccccc3)nc2n1	ClpP mod 28.2µM
CCc1c(C)sc2c1CCN(C(=O)Nc1ccccc1C(F)(F)F)C2c1ccccc1 (stereo not drawn)	GLP1R inv ag inconclusive (no result: GLP-1R agonist)
O=C(Nc1ccccc1Cl)[C@H](CSCc1ccccc1)N1Cc2ccccc2C1=O	GLP1R inv ag inconclusive
COc1ccc(-c2nc3cc(NC(=O)Cc4ccc(Cl)cc4)ccc3o2)cc1OC	none (no result: GLP-1R agonist)
Cc1cc(OCC(=O)N(Cc2ccc(N(C)C)cc2)C2CCS(=O)(=O)C2)cc(C)c1Cl (stereo not drawn)	GLP1R cytotox inconclusive, GLP1R inv ag inconclusive (no result: GLP-1R agonist)
CCOC(=O)c1[nH]c2ccc(OC)cc2c1NC(C)=O	ClpP mod 25µM
O=C(N/N=C1\CCCc2c1[nH]c1ccc(Cl)cc21)c1ccncc1	GLP1R cytotox inconclusive, GLP1R inv ag 7.1µM
CCc1ccc(OCC(=O)NC(NC(=S)Nc2ccc(C)cc2C)C(Cl)(Cl)Cl)cc1 (stereo not drawn)	GLP1R cytotox inconclusive, GLP1R inv ag 5µM
NS(=O)(=O)c1ccc(CCNc2nc3c(-c4cccc(F)c4)nnn3c3ccccc23)cc1	ClpP mod 22.4µM
CC1CCCN(c2ncnc3c2cnn3-c2ccc(F)cc2)C1 (stereo not drawn)	GLP1R inv ag 8.9µM (no result: GLP-1R agonist)
CCN(CC)CCN(C(=O)c1ccc2ccccc2c1)c1nc2ccc(OC)cc2s1	none
Oc1ccccc1CNc1ccc(Br)cn1	ClpP mod 3.2µM
CC1CCN(C(=O)C2CCCN(c3ncnc4c3nc3n4CCCCC3)C2)CC1 (stereo not drawn)	none
CC(C)(C)NC(=O)C(c1ccc(O)cc1)N(C(=O)Cn1nnc(-c2ccc(F)cc2)n1)c1ccccc1F (stereo not drawn)	GLP1R inv ag 8.9µM
COc1cc2nc(Nc3ccc(F)cc3)nc(N)c2cc1OC	GLP1R inv ag inconclusive
CC1CCN(C(=S)NC(=O)c2ccc(C(C)(C)C)cc2)CC1	GLP1R cytotox inconclusive, GLP1R inv ag 8.9µM
COC(=O)c1c(-c2cccs2)csc1NC(=O)COc1c(C)ccc(C)c1C	GLP1R inv ag inconclusive, ClpP mod inconclusive (no result: GLP-1R agonist)
Clc1ccc(-c2nc(N3CCCCC3)nc3ccccc23)cc1	GLP1R inv ag inconclusive
Cc1ccc(CC(=O)Nc2c(C(=O)N3CCN(c4ccccc4)CC3)oc3ccccc23)cc1	GLP1R inv ag inconclusive (no result: GLP-1R agonist)
Cc1ccc(NC(=O)CN(C)C(=O)c2ccccc2Cc2ccccc2)cc1	GLP1R inv ag 10µM (no result: ClpP mod)
O=C(NCc1ccc(Cl)cc1)c1ccccc1Oc1ccccc1	GLP1R inv ag 2.8µM
COc1cc(-c2nc(S(=O)(=O)c3ccc(Br)cc3)c(N3CCOCC3)o2)cc(OC)c1OC	none (no result: GLP-1R agonist)
COc1ccc(S(=O)(=O)N2CCCC2C(=O)Nc2nnc(-c3cccnc3)s2)cc1 (stereo not drawn)	ClpP mod 28.2µM
Cc1ccc2c(c1)N(C(=O)CCC(=O)NCc1cccs1)CCO2	none (no result: GLP-1R agonist)
Nc1c(C(=O)Nc2ccccc2F)sc2nc(-c3ccco3)ccc12	ClpP mod 28µM
CCOc1ccc(Nc2nc(Cc3nnc(SCC(=O)c4ccc(C)c(C)c4)o3)cs2)cc1	GLP1R cytotox inconclusive, GLP1R inv ag 11.2µM
CC1CCN(C(=O)CSc2nnc(-c3ccc(S(=O)(=O)N4CCOCC4)cc3)n2C)CC1	none
COc1ccc(N2CCN(CCNC(=O)Nc3ccc(C)c(Cl)c3)CC2)cc1	GLP1R inv ag 2.82µM
CN(c1ccccc1)S(=O)(=O)c1cccc(NC(=O)COc2cccc([N+](=O)[O-])c2)c1	GLP1R inv ag 10µM
CCOC(=O)C(C)NC(=O)c1c(C)oc2ncn(CC(C)C)c(=O)c12 (stereo not drawn)	none (no result: GLP-1R agonist)
Cc1ccc(CN(Cc2ccco2)C(=O)COc2ccccc2C)cc1	GLP1R inv ag inconclusive (no result: GLP-1R agonist)
COc1cc(NC(=O)C2=C(C)Nc3nnnn3C2c2ccc(SC)cc2)c(OC)cc1Cl (stereo not drawn)	none
C/C(CC(=O)Nc1cccc2c1CCCC2)=N\NC(=O)c1cccc2ccccc12	GLP1R cytotox inconclusive, GLP1R inv ag inconclusive
CCOc1ccccc1NC(=O)c1cc(S(=O)(=O)NC2CCCC2)ccc1F	GLP1R inv ag 6.31µM (no result: GLP-1R agonist)
CCc1nn(CC(=O)NCCc2ccc(OC)cc2OC)c(=O)c2cc3sccc3n12	none (no result: GLP-1R agonist)
COc1cc2c(cc1NC(=O)CCC(=O)O)oc1ccccc12	none (no result: ClpP mod)
Cc1cc(C)c2cc(CN(CCO)C(=O)Nc3ccc(F)cc3)c(=O)[nH]c2c1	none
CCCC(=O)NC(=S)Nc1ccc(S(=O)(=O)N2CCc3ccccc32)cc1	GLP1R inv ag 8.9µM
COc1ccc2nc(C)cc(C(=O)O)c2c1	ClpP mod 8.91µM
Cc1cccc(Oc2nc3ccccn3c(=O)c2/C=C(\C#N)C(=O)NC2CCS(=O)(=O)C2)c1 (stereo not drawn)	ClpP mod 25µM
CC1CC(C)CN(c2ccc(C(=O)NCc3ccc4c(c3)OCO4)cc2[N+](=O)[O-])C1 (stereo not drawn)	GLP1R inv ag 11µM
COc1ccc(-c2sc3ccc(OC)cc3c2-c2ccc(O)cc2)cc1	GLP1R inv ag inconclusive, ClpP mod 28µM
